From PubChem BioAssay (NCATS)
Results filed as inconclusive are left out. Active and inactive are the calls of the source. Calls come from the whole dose curve.

target: Peroxisome proliferator-activated receptor delta (Homo sapiens) (UniProt Q03181); test: qHTS assay for small molecule agonists of peroxisome proliferator-activated receptor delta signaling (AID 588534); conditions: HEK293T PPARdelta-UAS-bla, beta-lactamase ratio, 18 h; series mostly up to 76.7 µM
In short: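 Titration series tested in agonist mode on beta-lactamase reporter cells; 18 hrs at 37 C after a 5 hr pre-incubation. Readout: CCF4 fluorescence, 2 hrs RT. Hill equation gives EC50 and maximal response.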

Chain of Peroxisome proliferator-activated receptor delta (Homo sapiens) (Q03181 whole entry, looked up): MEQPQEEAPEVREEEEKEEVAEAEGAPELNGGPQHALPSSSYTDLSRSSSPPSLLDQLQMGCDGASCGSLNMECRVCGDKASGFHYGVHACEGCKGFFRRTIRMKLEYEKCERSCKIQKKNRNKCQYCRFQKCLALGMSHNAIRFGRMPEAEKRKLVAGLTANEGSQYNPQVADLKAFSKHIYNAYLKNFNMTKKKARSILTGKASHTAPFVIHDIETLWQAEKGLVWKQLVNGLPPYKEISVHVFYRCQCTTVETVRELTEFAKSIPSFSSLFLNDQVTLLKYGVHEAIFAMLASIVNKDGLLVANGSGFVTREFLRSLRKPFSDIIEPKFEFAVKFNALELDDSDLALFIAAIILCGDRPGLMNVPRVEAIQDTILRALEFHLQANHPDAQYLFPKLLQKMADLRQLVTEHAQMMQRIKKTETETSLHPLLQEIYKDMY

SMILES | outcome
COCC(=O)O | inactive
OC1CCCCC1 | inactive
CC1(C)C(=O)N(Br)C(=O)N1Cl | inactive
Nc1ccccc1S(=O)(=O)O | inactive
Cc1ccccc1C=O | inactive
O=C(Cl)c1c(Cl)cccc1Cl | inactive
CSC(=O)c1cccc2nnsc12 | inactive
CCCCCCC=O | inactive
O=c1oc(=O)c2cc3c(=O)oc(=O)c3cc12 | inactive
COC(=O)CSc1cc(N=c2sc(=O)n3n2CCCC3)c(F)cc1Cl | inactive
C=CCOC(=O)COCCC(C)C | inactive
O=C(Cl)c1ccc([N+](=O)[O-])cc1 | inactive
CCCCCCCCCC(=O)OC | inactive
O=[N+]([O-])c1cccc(Cl)c1 | inactive
C=C(C)C1CC=C(C)C(OC(C)=O)C1 (stereo not given) | inactive
C1CCCNCC1 | inactive
CCCCCCCCCCCCCCC1CO1 (stereo not given) | inactive
CCOC(=O)C(C)C(C)=O (stereo not given) | inactive
C/C=C\c1ccc(OC)cc1 | inactive
Nc1nc(N)nc(-c2ccccc2)n1 | inactive

SMILES | outcome
O=C1NC(=O)c2cc([N+](=O)[O-])ccc21 | inactive
OCCOCCOCCOCCO | inactive
O=[N+]([O-])c1ccc2c(c1)Cc1ccccc1-2 | inactive
CCc1ccccc1 | inactive
O=[N+]([O-])c1cc(N(CCO)CCO)ccc1NCCO | inactive
CCC=O | inactive
CCNS(=O)(=O)c1ccc(C)cc1 | inactive
C=CCCCC | inactive
Cc1cccc([N+](=O)[O-])c1C | inactive
Cc1cccc2cccnc12 | inactive
CC1(N)CCC(C(C)(C)N)CC1 (stereo not given) | inactive
Cc1c(N)cccc1[N+](=O)[O-] | inactive
Cc1ccccc1OCC1CO1 (stereo not given) | inactive
Brc1cc(Oc2cc(Br)c(Br)c(Br)c2Br)c(Br)c(Br)c1Br | inactive
O=[N+]([O-])c1ccccc1CCO | inactive
C1CCC2OC2C1 (stereo not given) | inactive
CCCCCCC(O)CCCCCCCCCCC(=O)OC (stereo not given) | inactive
CC(=O)OC(C)(C)C1CC=C(C)CC1 (stereo not given) | inactive
S=C(NC1CCCCC1)NC1CCCCC1 | inactive
C=C(C)C(=O)OCCCCCCCCCCCC | inactive
